The results in this text go back to PubChem BioAssay AID1159580 (chemical genetic matrix, 2015).

A short description of this experiment: chemical genetic growth profiling, strain panel (AID 1159580).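 Further: tested at 20 µM; growth read once vehicle control cultures reached saturation at 30 °C; 1 = growth at the plate median or of vehicle wells; lower values mean less growth of the strain.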 The note with it: S. cerevisiae deletion strains, growth OD.
The mark [1] stands for this setting: locus YAL013W, strain DEP1, hits give low values.
[2] abbreviates: locus YBR229C, strain ROT2, hits give low values.
Setting [3] is: locus YDL101C, strain DUN1, hits give low values.
Setting [4] is: locus YDL134C, strain PPH21, hits give low values.
Setting [5] is: locus YDR150W, strain NUM1, hits give low values.
The mark [6] stands for this setting: locus YEL061C, strain CIN8, hits give low values.
The mark [7] stands for this setting: locus YGR078C, strain PAC10, hits give low values.
[8] abbreviates: locus YHR030C, strain SLT2, hits give low values.
Where [9] appears, read: locus YHR087W, strain rtc3, hits give low values.
The mark [10] stands for this setting: locus YJR043C, strain POL32, hits give low values.
[11] abbreviates: locus YJR075W, strain HOC1, hits give low values.
Setting [12] is: locus YLR039C, strain RIC1, hits give low values.
The mark [13] stands for this setting: locus YLR058C, strain SHM2 (second series), hits give low values.
Where [14] appears, read: locus YLR085C, strain ARP6, hits give low values.
Setting [15] is: locus YLR262C, strain YPT6, hits give low values.
Where [16] appears, read: locus YML094W, strain GIM5, hits give low values.
The mark [17] stands for this setting: locus YMR219W, strain ESC1, hits give low values.
The mark [18] stands for this setting: locus YMR263W, strain SAP30, hits give low values.
[19] abbreviates: locus YNL153C, strain GIM3, hits give low values.
Where [20] appears, read: locus YNL298W, strain CLA4 (second series), hits give low values.
[21] abbreviates: locus YNL322C, strain KRE1, hits give low values.
Where [22] appears, read: locus YNR030W, strain Alg12, hits give low values.
The mark [23] stands for this setting: locus YPL055C, strain LGE1, hits give low values.
Where [24] appears, read: locus YPL241C, strain CIN2, hits give low values.
Setting [25] is: locus YPR135W, strain CTF4, hits give low values.

Among all 5,500 compounds or so, about 2,000 (36%) were called active. Not shown: some 18% with an inconclusive outcome. This is one part of the list. Unmarked numbers belong to inactive results. No stated cut-off is given here; in the data, active means normalized growth mostly below about 0.91 (no sharp cut-off); inconclusive means no clear call, values can overlap the other calls; inactive means mostly above about 0.92.

Take `CC1C(c2ccccc2)OCCN1CN1C(=O)c2ccccc2C1=O` (stereo not given): the normalized growth under setting [1] is 1.02; the normalized growth under setting [2] is 0.985; the normalized growth under setting [3] was 1.01; the normalized growth under setting [4] was 1.01; the normalized growth under setting [5] was 0.99; the normalized growth under setting [6] is 0.98. For the same molecule, the normalized growth by setting is: under setting [7], 1.01; under setting [8], 1.02; under setting [9], 0.993; under setting [10], 1.01; under setting [11], 0.98; (locus YKL190W, strain CNB1, hits give low values) 0.987. For the same molecule, the normalized growth under setting [12] is 1.05; the normalized growth under setting [13] was 1; the normalized growth under setting [14] was 0.969; the normalized growth under setting [15] was 1.07; the normalized growth under setting [16] is 0.975; the normalized growth under setting [17] was 0.996. The normalized growth runs as follows: under setting [18], 0.991; under setting [19], 0.992; under setting [20], 1; under setting [21], 0.993; under setting [22], 1.01; under setting [23], 0.991. Moreover, the normalized growth under setting [24] is 0.98 and the normalized growth under setting [25] is 1.06.
For the molecule `CC(C)(CO)C(O)C(=O)NCCC(=O)NCCSSCCNC(=O)CCNC(=O)C(O)C(C)(C)CO` (stereo not given), the normalized growth is 0.954 under setting [8]; 0.973 (locus YHR079C, strain IRE1, hits give low values); 0.968 (locus YJL095W, strain BCK1, hits give low values); 0.897 (locus YJR066W, strain TOR1, hits give low values); 0.951 (locus YLR113W, strain HOG1, hits give low values); 0.89 (locus YNL183C, strain NPR1, hits give low values). In addition, the normalized growth is, setting by setting: (locus YOR231W, strain MKK1, hits give low values) 0.955; (locus YPL256C, strain CLN2, hits give low values) 0.951.
Take `CCCCCCNC(=O)NCCCCCC`: the normalized growth is, setting by setting: under setting [1], 0.958; under setting [2], 0.931; under setting [3], 0.983; under setting [4], 0.925; under setting [5], 0.931; under setting [6], 0.939. Also, the normalized growth was 0.933 under setting [7]; 0.858 under setting [8]; 0.955 under setting [9]; 0.942 under setting [10]; 0.894 under setting [11]; 0.76 (active) under setting [12]. For the same molecule, the normalized growth by setting is: under setting [13], 0.933 (active); under setting [14], 0.881; under setting [15], 0.723 (active); under setting [16], 0.991; under setting [17], 0.924 (active); under setting [18], 0.98. Besides, the normalized growth is 0.986 under setting [19]; 0.991 under setting [20]; 0.914 (active) under setting [21]; 0.918 under setting [22]; 0.858 (locus YOL006C, strain TOP1, hits give low values); 0.959 under setting [23]. In addition, the normalized growth is 0.982 under setting [24] and 0.824 under setting [25].
